# Results: publication PMC11006913
# Substitutions are numbered along the chain they refer to.
# How the values were obtained:
# Assay in all cases: PBM; 200 nM protein, PBS
# Conditions in all cases: dsDNA, one strand shown
# NKX2-5 [1] = target: NKX2-5 (Homo sapiens, UniProt P52952 125-210, R139K)
# NKX2-4 [2] = target: T1, NKX2-4 (Homo sapiens, UniProt Q9H2Z4 175-261, P217L)
# T1 sequence: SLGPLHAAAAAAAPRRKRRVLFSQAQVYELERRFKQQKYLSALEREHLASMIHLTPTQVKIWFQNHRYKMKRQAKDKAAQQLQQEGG
# NKX2-4 [3] = target: T2, NKX2-4 (Homo sapiens, UniProt Q9H2Z4 175-261, T231S)
# T2 sequence: T1 sequence with L43P, T57S
# NKX2-4 [4] = target: T3, NKX2-4 (Homo sapiens, UniProt Q9H2Z4 175-261)
# T3 sequence: T1 sequence with L43P
# NKX2-6 [5] = target: T4, NKX2-6 (Homo sapiens, UniProt A6NCS4 118-204, R150C)
# T4 sequence: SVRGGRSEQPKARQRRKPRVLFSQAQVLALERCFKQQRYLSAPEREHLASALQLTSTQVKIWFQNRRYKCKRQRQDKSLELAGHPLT
# NKX2-6 [6] = target: T5, NKX2-6 (Homo sapiens, UniProt A6NCS4 118-204)
# T5 sequence: T4 sequence with C33R
# NKX2-4 [7] = target: T6, NKX2-4 (Homo sapiens, UniProt Q9H2Z4 175-261, R246Q)
# T6 sequence: T1 sequence with L43P, R72Q
# NKX2-6 [8] = target: T7, NKX2-6 (Homo sapiens, UniProt A6NCS4 118-204, F151L)
# T7 sequence: T4 sequence with C33R, F34L
# NKX3-2 [9] = target: NKX3-2 (Homo sapiens, UniProt P78367 192-278, P234S)
# NKX2-5 [10] = target: NKX2-5 (Homo sapiens, UniProt P52952 125-210)
# NKX3-2 [11] = target: NKX3-2 (Homo sapiens, UniProt P78367 192-278)
# Chain of NKX3-2 (Homo sapiens, UniProt P78367 192-278) (P78367 192-278): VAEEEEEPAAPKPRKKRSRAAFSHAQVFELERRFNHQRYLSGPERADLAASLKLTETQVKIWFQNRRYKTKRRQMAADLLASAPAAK
# Chain of NKX3-2 (Homo sapiens, UniProt P78367 192-278, P234S) (P78367 192-278 P234S): as the sequence (P78367 192-278) above, with P43S counted along it
# Chain of NKX2-5 (Homo sapiens, UniProt P52952 125-210, R139K) (P52952 125-210 R139K): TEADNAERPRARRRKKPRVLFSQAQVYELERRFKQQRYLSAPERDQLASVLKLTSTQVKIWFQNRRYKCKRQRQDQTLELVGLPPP
# Chain of NKX2-5 (Homo sapiens, UniProt P52952 125-210) (P52952 125-210): as the sequence (P52952 125-210 R139K) above, with K15R counted along it
Sequence,binding signal (NKX2-5 [1]),binding signal (NKX2-4 [2]),binding signal (NKX2-4 [3]),binding signal (NKX2-4 [4]),binding signal (NKX2-6 [5]),binding signal (NKX2-6 [6]),binding signal (NKX2-4 [7]),binding signal (NKX2-6 [8]),binding signal (NKX3-2 [9]),binding signal (NKX2-5 [10]),binding signal (NKX3-2 [11])
AGCACTTA,"12.9 upbm affinity estimate (log intensity, higher = more binding, comparable within an allelic series)","12.6 upbm affinity estimate (log intensity, higher = more binding, comparable within an allelic series)","13 upbm affinity estimate (log intensity, higher = more binding, comparable within an allelic series)","12.5 upbm affinity estimate (log intensity, higher = more binding, comparable within an allelic series)","12 upbm affinity estimate (log intensity, higher = more binding, comparable within an allelic series)","13.7 upbm affinity estimate (log intensity, higher = more binding, comparable within an allelic series)","13.1 upbm affinity estimate (log intensity, higher = more binding, comparable within an allelic series)","11.3 upbm affinity estimate (log intensity, higher = more binding, comparable within an allelic series)","12.9 upbm affinity estimate (log intensity, higher = more binding, comparable within an allelic series)","12.8 upbm affinity estimate (log intensity, higher = more binding, comparable within an allelic series)","12.9 upbm affinity estimate (log intensity, higher = more binding, comparable within an allelic series)"
AACCACTT,"12.9 upbm affinity estimate (log intensity, higher = more binding, comparable within an allelic series)","12.7 upbm affinity estimate (log intensity, higher = more binding, comparable within an allelic series)","13.1 upbm affinity estimate (log intensity, higher = more binding, comparable within an allelic series)","12.6 upbm affinity estimate (log intensity, higher = more binding, comparable within an allelic series)","12 upbm affinity estimate (log intensity, higher = more binding, comparable within an allelic series)","13.7 upbm affinity estimate (log intensity, higher = more binding, comparable within an allelic series)","13.2 upbm affinity estimate (log intensity, higher = more binding, comparable within an allelic series)","10.9 upbm affinity estimate (log intensity, higher = more binding, comparable within an allelic series)","12.9 upbm affinity estimate (log intensity, higher = more binding, comparable within an allelic series)","12.8 upbm affinity estimate (log intensity, higher = more binding, comparable within an allelic series)","12.9 upbm affinity estimate (log intensity, higher = more binding, comparable within an allelic series)"
ACAAGTGG,"12.9 upbm affinity estimate (log intensity, higher = more binding, comparable within an allelic series)","12.6 upbm affinity estimate (log intensity, higher = more binding, comparable within an allelic series)","13.1 upbm affinity estimate (log intensity, higher = more binding, comparable within an allelic series)","12.5 upbm affinity estimate (log intensity, higher = more binding, comparable within an allelic series)","12 upbm affinity estimate (log intensity, higher = more binding, comparable within an allelic series)","13.7 upbm affinity estimate (log intensity, higher = more binding, comparable within an allelic series)","13.2 upbm affinity estimate (log intensity, higher = more binding, comparable within an allelic series)","10.8 upbm affinity estimate (log intensity, higher = more binding, comparable within an allelic series)","12.6 upbm affinity estimate (log intensity, higher = more binding, comparable within an allelic series)","12.8 upbm affinity estimate (log intensity, higher = more binding, comparable within an allelic series)","12.7 upbm affinity estimate (log intensity, higher = more binding, comparable within an allelic series)"
AGTACTTG,"12.5 upbm affinity estimate (log intensity, higher = more binding, comparable within an allelic series)","12.5 upbm affinity estimate (log intensity, higher = more binding, comparable within an allelic series)","12.9 upbm affinity estimate (log intensity, higher = more binding, comparable within an allelic series)","12.4 upbm affinity estimate (log intensity, higher = more binding, comparable within an allelic series)","11.6 upbm affinity estimate (log intensity, higher = more binding, comparable within an allelic series)","13.5 upbm affinity estimate (log intensity, higher = more binding, comparable within an allelic series)","13 upbm affinity estimate (log intensity, higher = more binding, comparable within an allelic series)","10.8 upbm affinity estimate (log intensity, higher = more binding, comparable within an allelic series)",–,"12.3 upbm affinity estimate (log intensity, higher = more binding, comparable within an allelic series)",–
AAGTACCC,"12.4 upbm affinity estimate (log intensity, higher = more binding, comparable within an allelic series)","12.4 upbm affinity estimate (log intensity, higher = more binding, comparable within an allelic series)","12.9 upbm affinity estimate (log intensity, higher = more binding, comparable within an allelic series)","12.3 upbm affinity estimate (log intensity, higher = more binding, comparable within an allelic series)","11.7 upbm affinity estimate (log intensity, higher = more binding, comparable within an allelic series)","13.4 upbm affinity estimate (log intensity, higher = more binding, comparable within an allelic series)","12.9 upbm affinity estimate (log intensity, higher = more binding, comparable within an allelic series)","10.5 upbm affinity estimate (log intensity, higher = more binding, comparable within an allelic series)","12.8 upbm affinity estimate (log intensity, higher = more binding, comparable within an allelic series)","12.2 upbm affinity estimate (log intensity, higher = more binding, comparable within an allelic series)","12.8 upbm affinity estimate (log intensity, higher = more binding, comparable within an allelic series)"
ATACTTGA,"12.4 upbm affinity estimate (log intensity, higher = more binding, comparable within an allelic series)","12.6 upbm affinity estimate (log intensity, higher = more binding, comparable within an allelic series)","13 upbm affinity estimate (log intensity, higher = more binding, comparable within an allelic series)","12.5 upbm affinity estimate (log intensity, higher = more binding, comparable within an allelic series)","11.6 upbm affinity estimate (log intensity, higher = more binding, comparable within an allelic series)","13.5 upbm affinity estimate (log intensity, higher = more binding, comparable within an allelic series)","13.2 upbm affinity estimate (log intensity, higher = more binding, comparable within an allelic series)","10.7 upbm affinity estimate (log intensity, higher = more binding, comparable within an allelic series)",–,"12.3 upbm affinity estimate (log intensity, higher = more binding, comparable within an allelic series)",–
ACGGCCTG,"8.92 upbm affinity estimate (log intensity, higher = more binding, comparable within an allelic series)","9.73 upbm affinity estimate (log intensity, higher = more binding, comparable within an allelic series)","9.59 upbm affinity estimate (log intensity, higher = more binding, comparable within an allelic series)","9.65 upbm affinity estimate (log intensity, higher = more binding, comparable within an allelic series)",–,–,"9.71 upbm affinity estimate (log intensity, higher = more binding, comparable within an allelic series)",–,–,"8.81 upbm affinity estimate (log intensity, higher = more binding, comparable within an allelic series)",–
